The source of these data is PubChem BioAssay AID720513 (Broad Institute, 2013).

Each structure is given as a SMILES string. In all, about 2,100 compounds went through this assay and about 480 (23%) were called active. Inconclusive results (about 5%) are left out.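 How the source made its calls: active means fitted curve reaches 40% activation at or below the top valid concentration, in every replicate test; inconclusive means replicate tests disagree on the call; inactive means the rest, including activity in the opposite direction.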 These entries were drawn from the full list. Entries with a potency or affinity are not part of this list.

The assay is described as follows: activators raising PGC1a acetylation in cells, dose response, cell-based, cherry-picked samples, set 6 (AID 720513).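 Further: cells made to overexpress flag tagged PGC1a plus GCN5 acetyltransferase by viral infection.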 Conditions: U2OS PGC1a acetylation AlphaLISA, overnight, 0 = neutral, -100 = inhibitor control; series mostly up to 19.5 µM; activation (acetylation increase): at the top concentration.
For `Cc1ccccc1-c1ccc(C2[C@@H]3CN(C(=O)Nc4cccc(F)c4)C[C@H]2N3)cc1` (stereo partly specified), the “activation (acetylation increase)” value was -97.6% (inactive).

Regarding `O=C(Nc1ccc(F)cc1)N1CCCCN2[C@H](CO)[C@@H](c3ccc(C#Cc4ccccc4)cc3)[C@H]2C1`, the “activation (acetylation increase)” value is -24.8% (inactive).

Take `COCCN(C(=O)CSc1nn(-c2ccc(F)cc2)c(=S)s1)c1c(N)n(CC(C)C)c(=O)[nH]c1=O`: the “activation (acetylation increase)” value was 4.95% (inactive).

On to `COc1ccccc1CNS(=O)(=O)c1cc(C)ccc1OC`, for which the “activation (acetylation increase)” value was 35.1% (inactive).

With `C[C@@H]1CN([C@@H](C)CO)C(=O)CCCn2nncc2CO[C@H]1CN(C)Cc1ccc(O)cc1`, the “activation (acetylation increase)” value was 5.72% (inactive).

In the case of `CCOc1ccc(N(CC(=O)Nc2ccccc2OC)S(=O)(=O)c2ccccc2)cc1`, the “activation (acetylation increase)” value is -19.4% (inactive).

Regarding `C[C@@H]1CCCCO[C@H](CN(C)Cc2ccc3c(c2)OCO3)[C@@H](C)CN([C@@H](C)CO)C(=O)c2cc(NC(=O)Nc3ccc(C(F)(F)F)cc3)ccc2O1`, the “activation (acetylation increase)” value is -94.8% (inactive).

Consider `CC(=O)c1cccc(-c2ccnc3c2CC(C(=O)NCC2CC2)O3)c1` (stereo unspecified), for which the “activation (acetylation increase)” value was 19.7% (inactive).

Take `CC(=O)c1cccc(-c2ccnc3c2CC(C(=O)Nc2ccc4c(c2)OCO4)O3)c1` (stereo unspecified): the “activation (acetylation increase)” value was 20.9% (inactive).

Turning to `O=C(NCc1ccccc1)C1Cc2c(-c3ccc4c(c3)OCO4)ccnc2O1` (stereo unspecified), the “activation (acetylation increase)” value is 55.9% (inactive).

Consider `O=C(CSc1nnc(-c2ccncc2)n1-c1ccc(Cl)cc1)NCc1cccs1`, for which the “activation (acetylation increase)” value was 25.8% (inactive).

With `COc1ccc(-c2[nH]ncc2-c2ccc3c(c2)OCCO3)c(O)c1`, the “activation (acetylation increase)” value was -17.4% (inactive).

On to `Cn1nc(C(=O)N2CCCCC2)c2c1-c1ccccc1S(=O)(=O)C2`, for which the “activation (acetylation increase)” value was 13.5% (inactive).

For `CC(C)(C)c1ccc(-n2nc(C#N)c(Cl)cc2=O)cc1`, the “activation (acetylation increase)” value is -111% (inactive).

Turning to `Cc1cc(-c2c(C)[nH]n(-c3ccc(Cl)cc3)c2=O)n(-c2ccccc2)n1`, the “activation (acetylation increase)” value is 21.5% (inactive).

With `COc1ccc(CN(C)C[C@@H]2OCCCC[C@@H](C)Oc3ccc(NS(C)(=O)=O)cc3C(=O)N([C@H](C)CO)C[C@@H]2C)cc1`, the “activation (acetylation increase)” value was 15.2% [at 21 µM] (inactive).

Consider `CC(C)(C)NS(=O)(=O)c1ccc(-c2csnn2)s1`, for which the “activation (acetylation increase)” value was -32.1% (inactive).

For `CC(C)CC#Cc1ccc2c(c1)O[C@H](CN(C)C)[C@@H](C)CN([C@H](C)CO)S2(=O)=O`, the “activation (acetylation increase)” value was 23.4% (inactive).

On to `CCC1(CC)Cc2ccccc2-c2nc(CN(C)C)[nH]c(=O)c21`, for which the “activation (acetylation increase)” value was -10.6% (inactive).

As to `CC(=O)c1ccc(N2CCN(S(=O)(=O)c3csc(C(N)=O)c3)CC2)cc1`, the “activation (acetylation increase)” value was 22.3% (inactive).

For the molecule `COc1cc(C(C)=O)ccc1OCC(O)CN1CCN(c2ccc(C)c(C)c2)CC1` (stereo unspecified), the “activation (acetylation increase)” value is 15.2% (inactive).

For the molecule `COc1ccc(CN(C)C[C@H]2Oc3ccc(NC(=O)Cc4cn(C)c5ccccc45)cc3CC(=O)N([C@@H](C)CO)C[C@@H]2C)cc1`, the “activation (acetylation increase)” value is 6.37% (inactive).

Take `COc1ccc(-c2cnc3c(c2)C(=O)N([C@H](C)CO)C[C@H](C)[C@@H](CN(C)C(=O)C2CC2)O3)cc1`: the “activation (acetylation increase)” value was -29.3% (inactive).

Take `C[C@@H]1CN([C@H](C)CO)C(=O)CCCn2cc(nn2)CO[C@@H]1CN(C)C(=O)OCc1ccccc1`: the “activation (acetylation increase)” value was 0.754% (inactive).

Consider `C[C@@H]1CN([C@H](C)CO)C(=O)c2cc(-c3ccccc3)cnc2O[C@@H]1CN(C)C(=O)Cc1ccccc1`, for which the “activation (acetylation increase)” value is 11.2% (inactive).

In the case of `COc1ccc(-c2cnc3c(c2)C(=O)N([C@H](C)CO)C[C@H](C)[C@@H](CN(C)C(=O)C2CCC2)O3)cc1`, the “activation (acetylation increase)” value was -32% (inactive).

Turning to `CCCCC(C(=O)O)C(C)CC(=O)Nc1nncs1` (stereo unspecified), the “activation (acetylation increase)” value was 9.62% (inactive).

Take `C[C@@H]1CN([C@@H](C)CO)C(=O)c2cc(C3=CCCC3)cnc2O[C@H]1CN(C)C(=O)Nc1cccc(F)c1`: the “activation (acetylation increase)” value is 29% (inactive).

`CCOc1ccc(CN2CCNC(=O)C2CC(=O)NCc2ccccn2)cc1` (stereo unspecified): the “activation (acetylation increase)” value was 10.1% (inactive).

For `CSCCC(NC(=O)OC(C)(C)C)C(=O)Oc1ccc2c(=O)c(-c3ccc4c(c3)OCCO4)coc2c1` (stereo unspecified), the “activation (acetylation increase)” value was -26.8% (inactive).

`O=C(C1CCCO1)N1CCN(Cc2c(O)ccc3ccccc23)CC1` (stereo unspecified): the “activation (acetylation increase)” value was 12.8% (inactive).

On to `C[C@@H]1CCCCO[C@H](CN(C)Cc2ccc(C(F)(F)F)cc2)[C@H](C)CN([C@@H](C)CO)C(=O)c2cc(NC(=O)NC3CCCCC3)ccc2O1`, for which the “activation (acetylation increase)” value was 28% (inactive).

`COc1cccc(-c2noc(C3CCCN(C(=O)Cc4ccccc4)C3)n2)c1` (stereo unspecified): the “activation (acetylation increase)” value is 29.8% (inactive).

On to `COc1ccc(CN(Cc2cccn2C)S(=O)(=O)c2ccccc2)cc1`, for which the “activation (acetylation increase)” value was 30.6% (inactive).

Consider `C[C@H](CO)N1C[C@H](C)[C@H](CN(C)Cc2ccccc2)Oc2cc(Br)ccc2S1(=O)=O`, for which the “activation (acetylation increase)” value is -7.01% (inactive).

On to `C[C@H]1CN([C@@H](C)CO)S(=O)(=O)c2ccc(Br)cc2O[C@H]1CN(C)S(C)(=O)=O`, for which the “activation (acetylation increase)” value is 2.73% (inactive).

Turning to `COc1ccccc1C(NC(C)=O)c1cc(Cl)c2cccnc2c1O` (stereo unspecified), the “activation (acetylation increase)” value was 10.3% (inactive).

In the case of `CC(=O)c1cccc(-c2ccnc3c2CC(C(=O)NCc2ccco2)O3)c1` (stereo unspecified), the “activation (acetylation increase)” value was 4.41% (inactive).

On to `Cc1ccc(CN(C(=O)Cn2nnc3ccccc32)C(C(=O)NCc2ccco2)c2cccs2)cc1` (stereo unspecified), for which the “activation (acetylation increase)” value is -24.9% (inactive).

For `CC(c1ccco1)N(C(=O)c1cc(Cl)cc(Cl)c1)c1ccccn1` (stereo unspecified), the “activation (acetylation increase)” value was 27.1% (inactive).

`C[C@H](CO)N1C[C@H](C)[C@H](CN(C)S(=O)(=O)c2cn(C)cn2)OCCCC[C@H](C)Oc2ccc(NC(=O)Nc3cccc4ccccc34)cc2C1=O`: the “activation (acetylation increase)” value was -7.46% (inactive).

Turning to `Clc1ccc(C(c2ccccc2Cl)C(Cl)Cl)cc1` (stereo unspecified), the “activation (acetylation increase)” value is 6.49% (inactive).

In the case of `CC(C)Cc1nn2c(=O)cc(O)nc2s1`, the “activation (acetylation increase)” value was 16.5% (inactive).

Regarding `Cc1ccc(S(=O)(=O)C(NC(=O)c2ccccc2)=C(Cl)Cl)cc1`, the “activation (acetylation increase)” value is 32.9% [at 10 µM] (inactive).

Regarding `Cc1cc(OCC(=O)O/N=C(\N)c2ccccc2)cc(C)c1Cl`, the “activation (acetylation increase)” value was 4.64% (inactive).

For `Cc1ccc(C(CC(=O)O)NC(=O)CCNC(=O)c2ccco2)cc1` (stereo unspecified), the “activation (acetylation increase)” value is 29.7% (inactive).
